Screens deposited in PubChem by National Center for Advancing Translational Sciences (NCATS).
The list is not random: actives were taken first. Their share in the collection is about 20%.
Shiga inhibitor: blocks Shiga toxin action in Vero cells; 290,000 tested, 9.2% active; Vero cells, Shiga toxin protein synthesis inhibition reporter; AID 2315; inhibition, % at 38.7 µM; in the data active means inhibition mostly above about 28%, no sharp cut-off; inactive means mostly below about 43%; further: 0% is about no effect
Pf growth 96h: P. falciparum growth inhibition at 96 hours; Potency, µM (titrated, usually from 28.7 µM), without a hit: top-dose activity change, negative = inhibition, usual class: inhibitors; P. falciparum luciferase reporter growth, 96 h; 320,000 tested, 6.9% active; further: potency means the concentration at half of the fitted maximal effect; on the % scale 0 is the no-effect control and ±100 the full control effect
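Luminescence readout: decreased luciferase signal marks inhibited growth of reporter-expressing P. falciparum in infected red cells (2% hematocrit, 0.05% parasitemia final), exposed to compound two generations (96 h, 37 C, 5% CO2).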
HCMV inh: inhibitors of human cytomegalovirus; HFF cells, HCMV-luciferase reporter, 72 h; hits give low values; 410,000 tested, 4.5% active; activity change, negative = inhibition, % at 57.5 µM; in the data active means activity change below about -60%; inconclusive means no clear call, values can overlap the other calls; inactive means above about -39%; further: on the % scale 0 is the no-effect control and ±100 the full control effect
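Cell-based, HFFs, 1000 cells/well, 16 h 37C; cpds in DMSO + HCMV-luc, MOI 1 PFU/cell; 72 h 37C; OneGlo luminescence after 5 min RT; norm. to buffer vs Salinomycin 10uM.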
Pf growth 48h: inhibits P. falciparum growth in the first generation, 48 h. P. falciparum luciferase growth in erythrocytes, 48 h. Potency, µM (highest dose often 28.7 µM), for the others: at the highest dose activity change, negative = inhibition, usual class: inhibitors. 310,000 tested, 5.9% active. AID 504832; further: potency means the concentration at half of the fitted maximal effect; on the % scale 0 is the no-effect control and ±100 the full control effect
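Parasite viability was followed by luminescence of a genomically integrated firefly luciferase. Cultures held 0.1% parasitemia at 2% hematocrit (final), incubated under 5% CO2 at 37 C.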
Cycloheximide cs: counter-screen for Shiga toxin inhibitors: cycloheximide protein synthesis inhibition; cell reporter, cycloheximide protein synthesis inhibition counterscreen; max response, %; 300,000 tested, 12% active; AID 2314; in the data active means max response mostly above about 13%, no sharp cut-off; inactive means mostly below about 14%; further: read at 38.3 µM for the half of the compounds with a filed dose; 0% is about no effect
The depositor's hits bear a star; i = inactive; u = inconclusive; x = no result given; [ ] = dose if it differs, or a comment. Unless noted, the call rests on the fitted dose curve; in most records, active means well fitted inhibition curve with a large enough effect; inconclusive means small, poorly fitted or top-dose-only effect, or another doubt; inactive means no such curve, though single readings can be large or run the other way.

SMILES	Shiga inhibitor	Pf growth 96h	HCMV inh	Pf growth 48h	Cycloheximide cs
S=C(Nc1ccccc1)Nc1ccc(Cl)cn1	57	27%	x	39%	25*
CCN1CCCC1CNC(=O)c1cc([N+](=O)[O-])c(N(C)C)cc1OC (centres undefined)	5	4.1µM*	47	3%	-3
Cc1cccc(Nc2ncnc3nc[nH]c23)c1	65*	u	119	67%	39*
O=C(COC(=O)c1ccc(F)cc1F)NCc1ccc2c(c1)OCO2	x	x	-15	x	x
Cc1cccc(NC(=S)NNC(=O)c2csc3c2CCC(C)C3)c1 (centres undefined)	36	x	50	59%	12
CCc1ncc(CN2CCC(C(=O)Nc3ccc(-n4nc(C)cc4C)cc3)CC2)cn1	12	-12%	-16	u	-3
Cc1ccc(C(=O)NCCN2CCOCC2)c(Cl)c1	28*	39%	15	42%	13*
CCOC(=O)/C(C#N)=N/Nc1ccc(S(=O)(=O)N2CCc3ccccc32)cc1	-13	12µM*	-19	13µM*	-4
CCCC(=O)Nc1ccc(N2CCOCC2)cc1	2	0%	13	22%	9
COc1ccc(S(=O)(=O)NCC2CCC(C(=O)NCC(OC)OC)CC2)cc1 (centres undefined)	-4	-3%	-38	6%	2
Cc1ccc2occ(CC(=O)N3CCN(c4cccc(Cl)c4)CC3)c2c1	x	x	-71*	x	x
CCOC(=O)N1CCN(C(=O)C2CCCN(S(=O)(=O)c3c(C)cc(C)cc3C)C2)CC1 (centres undefined)	-8	10µM*	-9	u	-4
CCC(=O)NCCc1nc2cc(NC(=O)c3cccc(Br)c3)ccc2n1C	x	x	56	x	x
CCc1nnc(NC(=O)CSc2nc3c([nH]c4ccccc43)c(=O)n2-c2ccc(C)cc2)s1	x	x	25	x	x
Cn1c(=O)n(CCc2ccccc2)c(=O)c2c1nc1n2CCCN1Cc1ccccc1	-6	-26%	16	u	-5
Cc1nc(N2CCCC2)c2c(C(=O)Nc3cccc(Cl)c3C)c(C)oc2n1	x	x	-16	x	x
ClCCn1c(CCl)nc2ccc(Cl)cc21	x	x	-15	x	x
CCOc1ccc2oc(C(=O)OCC(=O)NCC3CCCO3)c(C)c2c1 (centres undefined)	x	9%	19	8%	x
COc1ccc2cc(CCNC(=O)c3ccc(S(=O)(=O)N4CCCC4)cc3)c(=O)[nH]c2c1	-15	5.9µM*	-28	13µM*	-5
O=C(Cn1ncc(Cl)c(Cl)c1=O)N1CCc2ccccc21	-2	-16%	-95*	15%	8
Cc1ccc2cc3c(NC(=O)c4ccco4)nn(C)c3nc2c1	-19	8.3µM*	-38	u	-3
C#CCn1cnc2c(cnn2-c2ccc(C)c(C)c2)c1=O	141*	u	56	123%	35*
CC(=O)Nc1cccc(C(=O)/C=C/c2ccc(/C=C/C(=O)c3cccc(NC(C)=O)c3)cc2)c1	45	9.3µM*	-88*	2.9µM*	35*
C/C(=N\Nc1nc2ccccc2[nH]1)c1ccc(C)o1	30*	-12%	89	u	38*
O=S1(=O)CC(N2CCN(Cc3ccccc3F)CC2)CN1Cc1cn(Cc2ccc(F)cc2)nn1 (centres undefined)	x	x	7	x	x
SMILES	Shiga inhibitor	Pf growth 96h	HCMV inh	Pf growth 48h	Cycloheximide cs
CC(C)c1ccc(S(=O)(=O)N2CCN(C(C)C(=O)Nc3ccccc3-c3ccccc3)CC2)cc1 (centres undefined)	-8	5.2µM*	u	9.3µM*	1
CCOC(=O)Cn1cnc2scc(-c3ccc(C)cc3)c2c1=O	-10	u	-18	7%	-2
CCc1ccc2c(c1)NC(=O)C2(C)Cc1ccccc1OC (centres undefined)	x	x	-71*	x	x
COc1ccc(Nc2ncnc3sc(C)cc23)c(OC)c1	48*	u	8	25%	23*
O=C(Nc1ccc(F)cc1)Nc1nnc(Cc2ccccc2F)s1	x	10µM*	-24	u	-3
O=C1CNC(=S)N1Cc1cccc(Cl)c1	-5	0%	-24	-11%	-3
Cc1c(NC(=O)C(C)Sc2nc(N)cc(=O)[nH]2)c(=O)n(-c2ccccc2)n1C (centres undefined)	x	-5%	-63*	-9%	x
Cc1ccc2c(c1)c(=O)c1ccccc1n2CCCC(=O)Nc1ccc(Cl)c(Cl)c1	x	x	-37	x	x
CCC(=O)NCCCNc1nc2c(C)cccc2cc1C#N	-4	3%	32	24%	10
O=C(Nc1ccc2c(c1)oc1ccccc12)c1ccc2c(c1)OCO2	73	u	28	79%	45*
Cc1noc(C)c1COc1ccccc1C(=O)N(C)Cc1ccc(C(C)(C)C)cc1	x	15µM*	u	12µM*	x
N/C(=N\OC(=O)C1CC1)c1ccc([N+](=O)[O-])s1	13	6.6µM*	-16	u	10
NC(=O)CCC(NC(=O)c1ccc(Cl)cc1)C(=O)O (centres undefined)	38	19%	-17	13%	-9
CC1=C(C(=O)N2CCCC(N3CCN(c4cccc(Cl)c4)CC3)C2)OCCO1 (centres undefined)	3	-6%	-13	2%	20
Cc1cccc(C)c1NC(=S)N(CCCN1CCCCC1)Cc1ccco1	-6	u	-22	-20%	-6
COc1cc(C(=O)Nc2ccc(NC(=O)C3CCCCC3)nc2)cc(OC)c1OC	1	u	-10	u	-5
COC(=O)c1c(C(=O)OC)c(-c2cccc(F)c2)n2c1CS(=O)C2 (centres undefined)	-4	45%	14	1%	-2
O=C1Cc2ccccc2C(c2ccc(Cl)cc2)N1 (centres undefined)	3	-22%	0	u	-3
CCN(C(=O)c1cc2c(=O)n3cccc(C)c3nc2s1)C1CCCCC1	1	26%	3	-47%	15
NC(=O)c1cn(-c2ccccc2)nc1-c1cc2ccccc2oc1=O	-14	-19%	35	x	-4
CCOC(=O)C1(CCOc2ccccc2)CCN(C(=O)c2ccc(-n3cccn3)cc2)CC1	16	10µM*	u	u	5
Cc1ccc(Cl)cc1N1CCN(C(=O)C2CCC(=O)N(C3CCCCCC3)C2)CC1 (centres undefined)	1	u	-25	12µM*	-2
C#CCn1cnc2c(cnn2-c2ccc(F)cc2)c1=O	x	x	-22	x	x
O=C(Nc1ccc2c(c1)OCO2)c1cccc(S(=O)(=O)N2CCOCC2)c1	x	x	40	x	x
O=C(c1ccc(C#CC2(O)CCCCC2)cc1)N1CCN(C(c2ccccc2)c2ccccc2)CC1	21	-37%	114	x	21*
CC(C)C[C@H]1CNC(=S)N1C[C@H]1CCCN1C[C@H](Cc1ccc(O)cc1)N1C[C@H](Cc2ccccc2)N(CCc2ccccc2)C1=S	x	x	-11	x	x
Cc1ccc(NC(=O)CC2SC(=O)N(c3ccccc3)C2=O)cc1 (centres undefined)	51*	-20%	52	-8%	27*
COc1ccc(CNC(=O)c2ccc(CS(=O)c3ccccc3)o2)cc1 (centres undefined)	9	-27%	-15	-5%	-7
